# From publication PMC7862700, “An all-to-all approach to the identification of sequence-specific readers for epigenetic DNA modifications on cytosine”
# Experiments:
# Experiment in all cases: DAPPL (digital affinity profiling via proximity ligation, sequencing); 10 mM Tris-HCl pH 7.5, 50 mM NaCl, 1 mM DTT, 4% glycerol, room temperature, 30 min; GST-TFs on glutathione beads, 16-mer random dsDNA library, 0.1% formaldehyde crosslink after washing; high values mean tight binding
# FLI1 = target: T1, FLI1 (Homo sapiens, UniProt Q01543 1-452); conditions: protein: recombinant; tags: N-terminal GST; dsDNA, one strand shown
# T1 sequence: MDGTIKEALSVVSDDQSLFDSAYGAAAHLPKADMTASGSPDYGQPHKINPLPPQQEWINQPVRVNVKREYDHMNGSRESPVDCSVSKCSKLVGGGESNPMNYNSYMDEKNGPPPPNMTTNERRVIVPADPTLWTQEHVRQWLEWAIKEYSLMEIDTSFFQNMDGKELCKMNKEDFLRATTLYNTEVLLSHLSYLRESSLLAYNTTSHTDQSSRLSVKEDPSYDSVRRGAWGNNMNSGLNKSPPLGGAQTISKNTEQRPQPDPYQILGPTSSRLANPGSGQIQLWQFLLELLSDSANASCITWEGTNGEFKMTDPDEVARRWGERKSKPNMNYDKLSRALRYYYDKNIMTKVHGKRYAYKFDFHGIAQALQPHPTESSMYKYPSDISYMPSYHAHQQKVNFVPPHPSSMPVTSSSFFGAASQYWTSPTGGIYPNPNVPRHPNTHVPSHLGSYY
# How it was run: (§1)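 After expression in yeast as GST fusions, human transcription factors were bound to glutathione beads, DNA-barcoded and mixed with a tag-only sample. The pools were incubated with 200 nmole of a 16-mer random double-stranded DNA library in Tris/NaCl/DTT/glycerol buffer (30 min, room temperature), washed and crosslinked with 0.1% formaldehyde. Proximity ligation with BsaI/T4 ligase ran for 1 h at 37 °C, before PCR amplification and sequencing on an Illumina NextSeq500. Binding signal is a hexamer's read frequency for a factor divided by its frequency for the tag-only sample.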
# ELK1 = target: T2, ELK1 (Homo sapiens, UniProt P19419 1-428); conditions: protein: recombinant; tags: N-terminal GST; dsDNA, one strand shown
# T2 sequence: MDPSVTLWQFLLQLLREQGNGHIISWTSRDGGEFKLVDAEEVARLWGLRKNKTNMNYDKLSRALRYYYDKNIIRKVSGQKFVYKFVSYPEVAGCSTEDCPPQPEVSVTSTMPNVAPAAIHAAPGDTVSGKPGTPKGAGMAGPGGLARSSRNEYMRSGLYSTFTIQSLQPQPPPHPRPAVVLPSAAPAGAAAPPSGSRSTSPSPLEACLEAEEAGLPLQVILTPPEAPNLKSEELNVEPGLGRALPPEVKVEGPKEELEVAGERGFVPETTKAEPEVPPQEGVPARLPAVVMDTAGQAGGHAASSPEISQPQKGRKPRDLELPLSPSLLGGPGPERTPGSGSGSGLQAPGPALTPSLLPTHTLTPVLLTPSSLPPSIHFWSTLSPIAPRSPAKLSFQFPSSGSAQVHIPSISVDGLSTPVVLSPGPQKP
# How it was run: as §1
# GABPA = target: T3, GABPA (Homo sapiens, UniProt Q06546 1-454); conditions: protein: recombinant; tags: N-terminal GST; dsDNA, one strand shown
# T3 sequence: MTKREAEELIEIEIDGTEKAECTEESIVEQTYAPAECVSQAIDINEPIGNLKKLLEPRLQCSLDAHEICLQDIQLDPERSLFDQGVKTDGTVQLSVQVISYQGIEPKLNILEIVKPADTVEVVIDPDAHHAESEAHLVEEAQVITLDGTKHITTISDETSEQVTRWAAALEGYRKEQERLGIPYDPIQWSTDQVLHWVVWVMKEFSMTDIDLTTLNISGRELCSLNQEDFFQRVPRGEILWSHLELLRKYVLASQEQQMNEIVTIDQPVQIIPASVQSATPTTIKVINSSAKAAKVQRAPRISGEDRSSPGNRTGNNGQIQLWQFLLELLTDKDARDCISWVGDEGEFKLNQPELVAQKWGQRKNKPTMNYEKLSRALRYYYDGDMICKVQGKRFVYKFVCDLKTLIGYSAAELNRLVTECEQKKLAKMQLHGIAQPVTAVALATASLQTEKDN
# How it was run: as §1
# ERG = target: T4, ERG (Homo sapiens, UniProt P11308 1-479); conditions: protein: recombinant; tags: N-terminal GST; dsDNA, one strand shown
# T4 sequence: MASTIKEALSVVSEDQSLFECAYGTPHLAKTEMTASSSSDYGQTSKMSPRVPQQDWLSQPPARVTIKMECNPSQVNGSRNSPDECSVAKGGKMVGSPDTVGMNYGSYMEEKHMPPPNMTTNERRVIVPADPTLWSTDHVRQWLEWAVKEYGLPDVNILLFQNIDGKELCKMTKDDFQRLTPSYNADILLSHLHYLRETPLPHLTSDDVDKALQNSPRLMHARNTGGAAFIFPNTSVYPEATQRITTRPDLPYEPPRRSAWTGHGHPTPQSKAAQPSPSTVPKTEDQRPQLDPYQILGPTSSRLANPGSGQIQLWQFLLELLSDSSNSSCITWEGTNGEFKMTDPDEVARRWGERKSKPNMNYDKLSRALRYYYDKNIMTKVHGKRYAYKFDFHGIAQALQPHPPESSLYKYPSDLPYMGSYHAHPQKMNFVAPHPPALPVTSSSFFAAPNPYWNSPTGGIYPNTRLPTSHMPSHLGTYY
# How it was run: as §1
# ELF1 = ELF1 (Homo sapiens, UniProt P32519 1-619); conditions: protein: recombinant; tags: N-terminal GST; dsDNA, one strand shown
# Sequence of ELF1 (P32519 whole entry): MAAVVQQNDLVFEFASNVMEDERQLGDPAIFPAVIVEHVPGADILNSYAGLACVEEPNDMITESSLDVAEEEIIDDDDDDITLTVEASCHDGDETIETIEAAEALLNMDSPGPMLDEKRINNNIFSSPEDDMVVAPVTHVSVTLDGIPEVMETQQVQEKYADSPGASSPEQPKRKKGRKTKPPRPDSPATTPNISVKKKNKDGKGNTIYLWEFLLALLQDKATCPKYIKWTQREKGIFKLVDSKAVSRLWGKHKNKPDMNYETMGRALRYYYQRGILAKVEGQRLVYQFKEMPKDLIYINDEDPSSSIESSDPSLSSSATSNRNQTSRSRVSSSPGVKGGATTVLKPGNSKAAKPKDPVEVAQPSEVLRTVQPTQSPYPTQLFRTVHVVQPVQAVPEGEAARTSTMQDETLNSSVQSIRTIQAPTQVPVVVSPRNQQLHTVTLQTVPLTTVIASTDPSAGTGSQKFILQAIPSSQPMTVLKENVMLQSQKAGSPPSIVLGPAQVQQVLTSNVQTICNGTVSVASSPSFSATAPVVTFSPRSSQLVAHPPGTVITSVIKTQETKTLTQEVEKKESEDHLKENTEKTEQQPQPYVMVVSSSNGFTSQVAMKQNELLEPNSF
# How it was run: as §1
# EHF = target: T5, EHF (Homo sapiens, UniProt Q9NZC4 1-300); conditions: protein: recombinant; tags: N-terminal GST; dsDNA, one strand shown
# T5 sequence: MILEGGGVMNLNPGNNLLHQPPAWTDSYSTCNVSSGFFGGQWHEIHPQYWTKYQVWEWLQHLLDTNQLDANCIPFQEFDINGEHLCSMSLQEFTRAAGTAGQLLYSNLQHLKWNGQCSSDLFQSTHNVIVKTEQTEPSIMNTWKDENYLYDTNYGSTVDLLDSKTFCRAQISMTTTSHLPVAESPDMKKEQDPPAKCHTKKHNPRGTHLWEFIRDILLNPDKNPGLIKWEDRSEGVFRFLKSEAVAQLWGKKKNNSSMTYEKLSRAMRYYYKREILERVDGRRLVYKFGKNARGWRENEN
# How it was run: as §1
# SPI1 = SPI1 (Homo sapiens, UniProt P17947 1-270); conditions: protein: recombinant; tags: N-terminal GST; dsDNA, one strand shown
# How it was run: as §1
# SPIB = SPIB (Homo sapiens, UniProt Q01892 1-262); conditions: protein: recombinant; tags: N-terminal GST; dsDNA, one strand shown
# Sequence of SPIB (Q01892 whole entry): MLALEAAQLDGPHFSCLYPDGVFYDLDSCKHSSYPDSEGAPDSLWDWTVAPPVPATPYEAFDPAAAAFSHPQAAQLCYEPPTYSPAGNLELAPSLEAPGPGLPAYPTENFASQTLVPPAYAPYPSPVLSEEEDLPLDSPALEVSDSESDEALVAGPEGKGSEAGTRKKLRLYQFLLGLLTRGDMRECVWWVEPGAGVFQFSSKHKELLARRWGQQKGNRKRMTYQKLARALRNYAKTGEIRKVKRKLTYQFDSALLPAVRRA
# How it was run: as §1
# ELK3 = target: T6, ELK3 (Homo sapiens, UniProt P41970 1-407); conditions: protein: recombinant; tags: N-terminal GST; dsDNA, one strand shown
# T6 sequence: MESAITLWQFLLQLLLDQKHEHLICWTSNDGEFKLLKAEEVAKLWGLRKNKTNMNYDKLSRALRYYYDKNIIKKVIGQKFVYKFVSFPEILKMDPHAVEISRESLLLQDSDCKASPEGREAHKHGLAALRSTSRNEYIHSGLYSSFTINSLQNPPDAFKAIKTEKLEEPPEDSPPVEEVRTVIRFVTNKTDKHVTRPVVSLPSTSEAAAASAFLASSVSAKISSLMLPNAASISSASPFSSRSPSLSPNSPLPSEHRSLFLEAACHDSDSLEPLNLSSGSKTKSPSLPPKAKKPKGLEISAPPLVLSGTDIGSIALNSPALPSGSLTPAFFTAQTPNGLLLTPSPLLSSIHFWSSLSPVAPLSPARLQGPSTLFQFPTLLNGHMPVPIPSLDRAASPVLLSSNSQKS
# How it was run: as §1
# FEV = target: T7, FEV (Homo sapiens, UniProt Q99581 1-238); conditions: protein: recombinant; tags: N-terminal GST; dsDNA, one strand shown
# T7 sequence: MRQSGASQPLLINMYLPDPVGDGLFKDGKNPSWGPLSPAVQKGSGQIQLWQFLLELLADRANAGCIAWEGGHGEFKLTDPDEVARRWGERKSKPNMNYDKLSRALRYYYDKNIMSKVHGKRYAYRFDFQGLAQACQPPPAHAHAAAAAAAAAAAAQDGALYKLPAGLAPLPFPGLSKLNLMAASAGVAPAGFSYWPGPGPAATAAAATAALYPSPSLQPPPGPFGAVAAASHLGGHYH
# How it was run: as §1
# ETV5 = ETV5 (Homo sapiens, UniProt P41161 1-510); conditions: protein: recombinant; tags: N-terminal GST; dsDNA, one strand shown
# Sequence of ETV5 (P41161 whole entry): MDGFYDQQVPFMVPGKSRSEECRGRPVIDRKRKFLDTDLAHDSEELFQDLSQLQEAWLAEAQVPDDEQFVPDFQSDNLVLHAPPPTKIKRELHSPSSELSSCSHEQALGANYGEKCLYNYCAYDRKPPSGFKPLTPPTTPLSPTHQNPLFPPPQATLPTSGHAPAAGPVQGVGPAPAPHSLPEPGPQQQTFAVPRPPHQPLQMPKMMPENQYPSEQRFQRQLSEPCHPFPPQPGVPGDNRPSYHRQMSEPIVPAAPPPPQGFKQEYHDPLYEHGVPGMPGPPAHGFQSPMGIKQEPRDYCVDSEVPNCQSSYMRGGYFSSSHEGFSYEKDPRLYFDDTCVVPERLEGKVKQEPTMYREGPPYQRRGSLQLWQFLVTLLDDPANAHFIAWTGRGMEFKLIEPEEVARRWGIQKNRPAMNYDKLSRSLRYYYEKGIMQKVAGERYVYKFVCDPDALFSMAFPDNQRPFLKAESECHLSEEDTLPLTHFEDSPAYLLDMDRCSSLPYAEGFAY
# How it was run: as §1
# HSF1 = HSF1 (Homo sapiens, UniProt Q00613 1-529); conditions: protein: recombinant; tags: N-terminal GST; chain copies: 3; dsDNA, one strand shown
# Sequence of HSF1 (Q00613 whole entry): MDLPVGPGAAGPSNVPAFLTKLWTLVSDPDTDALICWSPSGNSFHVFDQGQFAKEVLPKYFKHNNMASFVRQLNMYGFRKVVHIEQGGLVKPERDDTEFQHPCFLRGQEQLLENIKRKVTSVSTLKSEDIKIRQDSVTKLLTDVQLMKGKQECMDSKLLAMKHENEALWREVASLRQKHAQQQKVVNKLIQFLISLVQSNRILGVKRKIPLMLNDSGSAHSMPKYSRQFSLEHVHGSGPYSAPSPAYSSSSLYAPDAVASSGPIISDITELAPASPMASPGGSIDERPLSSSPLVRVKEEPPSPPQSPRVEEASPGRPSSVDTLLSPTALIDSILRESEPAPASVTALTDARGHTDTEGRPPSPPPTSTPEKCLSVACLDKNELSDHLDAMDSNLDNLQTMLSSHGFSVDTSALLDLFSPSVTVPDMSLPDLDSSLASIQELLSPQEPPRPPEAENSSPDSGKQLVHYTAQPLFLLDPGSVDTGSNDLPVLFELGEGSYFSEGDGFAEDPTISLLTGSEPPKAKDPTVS
# How it was run: as §1
# SPIC = target: T8, SPIC (Homo sapiens, UniProt Q8N5J4 1-248); conditions: protein: recombinant; tags: N-terminal GST; dsDNA, one strand shown
# T8 sequence: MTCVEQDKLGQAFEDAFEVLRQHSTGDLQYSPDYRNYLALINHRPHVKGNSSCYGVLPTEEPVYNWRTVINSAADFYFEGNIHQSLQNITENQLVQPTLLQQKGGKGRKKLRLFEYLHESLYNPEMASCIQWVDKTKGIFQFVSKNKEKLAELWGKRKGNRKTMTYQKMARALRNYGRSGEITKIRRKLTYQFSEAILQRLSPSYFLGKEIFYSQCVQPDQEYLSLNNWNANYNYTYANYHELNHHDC
# How it was run: as §1
# ELF4 = ELF4 (Homo sapiens, UniProt Q99607 1-663); conditions: protein: recombinant; tags: N-terminal GST; dsDNA, one strand shown
# Sequence of ELF4 (Q99607 whole entry): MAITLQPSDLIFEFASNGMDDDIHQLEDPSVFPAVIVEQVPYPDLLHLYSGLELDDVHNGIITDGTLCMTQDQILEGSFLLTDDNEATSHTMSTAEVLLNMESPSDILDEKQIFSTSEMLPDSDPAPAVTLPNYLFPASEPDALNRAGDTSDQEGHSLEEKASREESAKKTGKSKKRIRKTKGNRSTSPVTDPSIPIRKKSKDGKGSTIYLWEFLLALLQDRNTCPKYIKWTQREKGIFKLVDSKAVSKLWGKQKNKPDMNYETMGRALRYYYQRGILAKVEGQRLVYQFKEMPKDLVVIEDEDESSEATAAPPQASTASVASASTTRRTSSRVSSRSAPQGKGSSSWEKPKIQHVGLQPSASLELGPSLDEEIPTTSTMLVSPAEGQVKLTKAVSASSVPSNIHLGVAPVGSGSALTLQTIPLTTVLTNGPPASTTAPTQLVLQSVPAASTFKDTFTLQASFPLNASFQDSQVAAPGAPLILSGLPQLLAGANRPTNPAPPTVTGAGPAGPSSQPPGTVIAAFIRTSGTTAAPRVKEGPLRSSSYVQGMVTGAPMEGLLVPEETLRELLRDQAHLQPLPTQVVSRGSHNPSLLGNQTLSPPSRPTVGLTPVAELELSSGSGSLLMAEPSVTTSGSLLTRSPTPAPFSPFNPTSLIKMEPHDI
# How it was run: as §1
# ELK4 = target: T9, ELK4 (Homo sapiens, UniProt P28324-2 1-405); conditions: protein: recombinant; tags: N-terminal GST; dsDNA, one strand shown
# T9 sequence: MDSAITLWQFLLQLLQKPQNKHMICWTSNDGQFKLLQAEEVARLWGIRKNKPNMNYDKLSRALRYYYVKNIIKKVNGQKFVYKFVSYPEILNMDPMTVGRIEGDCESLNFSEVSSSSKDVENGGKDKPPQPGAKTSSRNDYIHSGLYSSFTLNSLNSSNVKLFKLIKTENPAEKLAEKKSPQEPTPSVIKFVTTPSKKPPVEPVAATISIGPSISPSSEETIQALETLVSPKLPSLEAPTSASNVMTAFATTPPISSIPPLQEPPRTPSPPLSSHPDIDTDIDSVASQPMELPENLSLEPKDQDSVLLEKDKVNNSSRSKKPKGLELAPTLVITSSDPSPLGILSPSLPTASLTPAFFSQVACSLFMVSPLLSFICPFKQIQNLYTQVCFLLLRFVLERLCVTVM
# How it was run: as §1
# ETV2 = target: T10, ETV2 (Homo sapiens, UniProt O00321 1-342); conditions: protein: recombinant; tags: N-terminal GST; dsDNA, one strand shown
# T10 sequence: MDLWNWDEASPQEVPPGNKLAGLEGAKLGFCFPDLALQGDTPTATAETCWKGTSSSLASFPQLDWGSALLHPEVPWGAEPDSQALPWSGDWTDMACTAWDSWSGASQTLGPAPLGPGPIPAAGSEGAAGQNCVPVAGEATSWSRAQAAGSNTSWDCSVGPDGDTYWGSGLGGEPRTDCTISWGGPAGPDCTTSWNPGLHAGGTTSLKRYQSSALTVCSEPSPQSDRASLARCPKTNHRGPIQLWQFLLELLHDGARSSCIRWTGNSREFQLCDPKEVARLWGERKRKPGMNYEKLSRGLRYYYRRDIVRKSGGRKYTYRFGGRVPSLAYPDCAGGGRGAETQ
# How it was run: as §1
# ELF3 = target: T11, ELF3 (Homo sapiens, UniProt P78545 1-371); conditions: protein: recombinant; tags: N-terminal GST; dsDNA, one strand shown
# T11 sequence: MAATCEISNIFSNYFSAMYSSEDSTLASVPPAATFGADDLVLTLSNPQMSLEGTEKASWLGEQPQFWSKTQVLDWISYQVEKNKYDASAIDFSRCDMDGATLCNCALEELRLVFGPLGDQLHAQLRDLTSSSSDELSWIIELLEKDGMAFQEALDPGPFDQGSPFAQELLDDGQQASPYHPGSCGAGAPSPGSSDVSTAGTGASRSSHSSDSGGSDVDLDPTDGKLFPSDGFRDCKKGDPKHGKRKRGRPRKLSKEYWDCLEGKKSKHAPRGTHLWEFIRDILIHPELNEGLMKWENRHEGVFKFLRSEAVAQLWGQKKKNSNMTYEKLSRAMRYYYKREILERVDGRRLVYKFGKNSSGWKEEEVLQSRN
# How it was run: as §1
# CRX = CRX (Homo sapiens, UniProt O43186 1-299); conditions: protein: recombinant; tags: N-terminal GST; dsDNA, one strand shown
# Sequence of CRX (O43186 whole entry): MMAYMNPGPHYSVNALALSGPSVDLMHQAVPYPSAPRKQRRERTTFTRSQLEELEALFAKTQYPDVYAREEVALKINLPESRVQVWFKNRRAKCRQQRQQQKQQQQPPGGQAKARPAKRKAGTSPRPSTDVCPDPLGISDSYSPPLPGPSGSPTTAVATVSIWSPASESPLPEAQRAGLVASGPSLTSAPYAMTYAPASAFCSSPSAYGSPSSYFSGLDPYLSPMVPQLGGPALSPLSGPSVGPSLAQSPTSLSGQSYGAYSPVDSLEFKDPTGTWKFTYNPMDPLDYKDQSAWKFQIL
# How it was run: as §1
# ETV1 = ETV1 (Homo sapiens, UniProt P50549 1-477); conditions: protein: recombinant; tags: N-terminal GST; dsDNA, one strand shown
# Sequence of ETV1 (P50549 whole entry): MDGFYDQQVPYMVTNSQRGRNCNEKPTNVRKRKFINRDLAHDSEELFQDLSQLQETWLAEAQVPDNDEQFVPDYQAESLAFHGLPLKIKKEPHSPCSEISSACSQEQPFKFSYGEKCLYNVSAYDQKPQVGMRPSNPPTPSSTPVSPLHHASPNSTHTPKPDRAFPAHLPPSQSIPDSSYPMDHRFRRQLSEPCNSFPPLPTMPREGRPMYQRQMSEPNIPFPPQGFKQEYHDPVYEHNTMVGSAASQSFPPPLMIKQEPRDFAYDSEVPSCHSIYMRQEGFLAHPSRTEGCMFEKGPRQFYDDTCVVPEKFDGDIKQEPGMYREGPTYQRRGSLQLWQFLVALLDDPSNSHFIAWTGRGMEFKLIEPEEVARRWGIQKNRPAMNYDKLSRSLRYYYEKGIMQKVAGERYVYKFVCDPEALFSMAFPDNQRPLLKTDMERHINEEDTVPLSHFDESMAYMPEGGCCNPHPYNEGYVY
# How it was run: as §1
sequence,measurement,setting,value
ACAACT,binding signal,FLI1,"1.36 fold enrichment (6-mer frequency, TF over GST control)"
same,binding signal,ELK1,"1.4 fold enrichment (6-mer frequency, TF over GST control)"
same,binding signal,GABPA,"1.4 fold enrichment (6-mer frequency, TF over GST control)"
same,binding signal,ERG,"1.41 fold enrichment (6-mer frequency, TF over GST control)"
same,binding signal,ELF1,"1.46 fold enrichment (6-mer frequency, TF over GST control)"
same,binding signal,EHF,"1.2 fold enrichment (6-mer frequency, TF over GST control)"
same,binding signal,SPI1,"1.41 fold enrichment (6-mer frequency, TF over GST control)"
same,binding signal,SPIB,"1.35 fold enrichment (6-mer frequency, TF over GST control)"
same,binding signal,ELK3,"1.5 fold enrichment (6-mer frequency, TF over GST control)"
same,binding signal,FEV,"1.35 fold enrichment (6-mer frequency, TF over GST control)"
same,binding signal,ETV5,"1.32 fold enrichment (6-mer frequency, TF over GST control)"
same,binding signal,HSF1,"1.11 fold enrichment (6-mer frequency, TF over GST control)"
same,binding signal,SPIC,"1.39 fold enrichment (6-mer frequency, TF over GST control)"
same,binding signal,ELF4,"1.36 fold enrichment (6-mer frequency, TF over GST control)"
same,binding signal,ELK4,"1.34 fold enrichment (6-mer frequency, TF over GST control)"
same,binding signal,ETV2,"1.29 fold enrichment (6-mer frequency, TF over GST control)"
same,binding signal,ELF3,"1.42 fold enrichment (6-mer frequency, TF over GST control)"
same,binding signal,CRX,"1.02 fold enrichment (6-mer frequency, TF over GST control)"
same,binding signal,ETV1,"1.27 fold enrichment (6-mer frequency, TF over GST control)"
